Key:
Details in all cases: Compound Concentration (nM):1000
CDKL3 = tested on: CDKL3
CDKL5 = tested on: CDKL5
CHEK1 = tested on: CHEK1
CHEK2 = tested on: CHEK2
CIT = tested on: CIT
CLK1 = tested on: CLK1
CLK2 = tested on: CLK2
CLK3 = tested on: CLK3
CLK4 = tested on: CLK4
CSF1R-autoinhibited = tested on: CSF1R-autoinhibited
CSF1R = tested on: CSF1R
CSK = tested on: CSK
CSNK1A1L = tested on: CSNK1A1L
CSNK1A1 = tested on: CSNK1A1
CSNK1D = tested on: CSNK1D
CSNK1E = tested on: CSNK1E
CSNK1G1 = tested on: CSNK1G1
CSNK1G2 = tested on: CSNK1G2
CSNK1G3 = tested on: CSNK1G3
CSNK2A1 = tested on: CSNK2A1
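Further: KINOMEscan scanMAX binding as percent activity remaining versus control; lower means stronger binding.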

Row | Structure (SMILES) | Percent Control (CDKL3) [%] | Percent Control (CDKL5) [%] | Percent Control (CHEK1) [%] | Percent Control (CHEK2) [%] | Percent Control (CIT) [%] | Percent Control (CLK1) [%] | Percent Control (CLK2) [%] | Percent Control (CLK3) [%] | Percent Control (CLK4) [%] | Percent Control (CSF1R-autoinhibited) [%] | Percent Control (CSF1R) [%] | Percent Control (CSK) [%] | Percent Control (CSNK1A1L) [%] | Percent Control (CSNK1A1) [%] | Percent Control (CSNK1D) [%] | Percent Control (CSNK1E) [%] | Percent Control (CSNK1G1) [%] | Percent Control (CSNK1G2) [%] | Percent Control (CSNK1G3) [%] | Percent Control (CSNK2A1) [%]
1 | CCS(=O)(=O)c1ccc(OC)c(Nc2ncc(-c3cccc(F)c3)o2)c1 [GW621970X] | 100 | 60 | 100 | 100 | 100 | 19 | 12 | 75 | 23 | 6.2 | 48 | 98 | 100 | 100 | 100 | 100 | 100 | 100 | 100 | 6.2
2 | COc1cccc(-c2c[nH]c3c(N/N=C/c4ccncc4)ncnc23)c1 [GW814408X] | 8 | 4.2 | 100 | 86 | 54 | 30 | 44 | 80 | 30 | 74 | 46 | 66 | 100 | 88 | 92 | 83 | 100 | 90 | 100 | 14
3 | O=C(Nc1n[nH]c2nc(-c3ccc(O)cc3)c(Br)cc12)C1CC1 [SB-725317] | 100 | 37 | 100 | 100 | 51 | 100 | 95 | 100 | 100 | 96 | 100 | 100 | 100 | 100 | 100 | 85 | 100 | 100 | 100 | 87
4 | COc1ccc2[nH]c3c4[nH]c5ccc(OC)cc5c4c4c(c3c2c1)C(=O)NC4=O [GW296115X] | 91 | 94 | 12 | 1.7 | 35 | 80 | 56 | 79 | 57 | 59 | 58 | 95 | 91 | 62 | 94 | 52 | 74 | 86 | 100 | 61
5 | Cl.O=C(O[C@H]1CN[C@H](C#Cc2cc3ncnc(Nc4ccc5c(cnn5Cc5ccccc5)c4)c3s2)C1)N1CCOCC1 [GSK200398A] | 100 | 40 | 100 | 24 | 77 | 83 | 100 | 90 | 100 | 87 | 100 | 67 | 92 | 89 | 91 | 79 | 92 | 100 | 92 | 75
6 | NS(=O)(=O)c1ccc(N/N=C2\C(=O)Nc3ccc(-c4cnco4)cc32)cc1 [GW276655] | 37 | 16 | 100 | 93 | 79 | 36 | 24 | 100 | 37 | 88 | 100 | 92 | 78 | 76 | 60 | 96 | 100 | 72 | 91 | 50
7 | COc1cc(C=NNc2ncnc3c2cnn3-c2ccccc2)ccc1O [GW513184X] | 100 | 100 | 100 | 97 | 96 | 48 | 83 | 82 | 60 | 100 | 100 | 100 | 100 | 77 | 86 | 51 | 100 | 57 | 93 | 28
8 | CC1=C(C(=O)Nc2ccc3[nH]ncc3c2)C(c2ccc3ccccc3c2)CC(=O)N1 (stereo not shown) [GSK270822A] | 72 | 100 | 92 | 100 | 99 | 95 | 80 | 91 | 70 | 54 | 82 | 95 | 64 | 91 | 100 | 100 | 92 | 89 | 100 | 80
9 | NS(=O)(=O)c1ccc(Nc2ncc(-c3ccccc3)o2)cc1 [GW572399X] | 100 | 100 | 100 | 100 | 100 | 100 | 100 | 100 | 100 | 58 | 100 | 100 | 100 | 100 | 100 | 83 | 100 | 100 | 100 | 76
10 | COc1cc(N2CCN(C(C)C)CC2)ccc1Nc1nc(Nc2ccc(F)cc2C(=O)NC[C@@H](O)CO)c2cc[nH]c2n1 [GSK1392956A] | 100 | 43 | 94 | 0.2 | 80 | 1.6 | 2.6 | 77 | 7.5 | 100 | 100 | 86 | 68 | 35 | 31 | 46 | 52 | 32 | 29 | 51
11 | CN(C)CCNC(=O)Nc1ccc(N(C)c2ccnc(Nc3ccc(CS(C)(=O)=O)cc3)n2)cc1.Cl [GW830900A] | 100 | 100 | 100 | 93 | 100 | 85 | 94 | 99 | 100 | 41 | 0.6 | 98 | 85 | 79 | 93 | 88 | 90 | 96 | 95 | 78
12 | CCc1ccc(Oc2nccc(-c3c(-c4ccc(F)cc4)ncn3C3CCNCC3)n2)cc1 [SB-242719] | 100 | 84 | 90 | 84 | 1.2 | 100 | 70 | 100 | 100 | 77 | 100 | 80 | 66 | 5.1 | 1.7 | 0.4 | 83 | 40 | 53 | 77
13 | COc1ccccc1-c1cc(/C=C2\C(=O)Nc3ncc(Br)cc32)cc(Br)c1O [GW442130X] | 93 | 88 | 100 | 79 | 89 | 100 | 67 | 84 | 85 | 100 | 100 | 100 | 100 | 100 | 94 | 79 | 100 | 94 | 100 | 66
14 | O=C1Nc2ccc(C(=O)c3ccco3)cc2C1=Cc1cc(Cl)c(O)c(Cl)c1 [GW406108X] | 100 | 100 | 100 | 42 | 89 | 3.3 | 0.1 | 6.2 | 12 | 61 | 93 | 79 | 100 | 93 | 100 | 100 | 82 | 96 | 100 | 9.7
15 | COc1ccc(COc2ccc(Cc3cnc(N)nc3N)cc2OC)cc1 [GW632580X] | 90 | 84 | 91 | 100 | 80 | 100 | 91 | 100 | 100 |  |  | 87 | 86 | 100 | 100 | 100 | 88 | 88 | 100 | 90
16 | COc1cc2ncn(-c3cc(O[C@H](C)c4ccccc4Cl)c(C(N)=O)s3)c2cc1OC [GSK237701A] | 76 | 100 | 100 | 100 | 100 | 81 | 90 | 77 | 68 | 70 | 63 | 88 | 60 | 88 | 100 | 100 | 85 | 89 | 100 | 83
17 | CN(C)c1cc2c(Nc3ccc4c(cnn4Cc4ccccc4)c3)ncnc2cn1 [GW282974X] | 100 | 40 | 85 | 2.9 | 79 | 75 | 86 | 100 | 100 | 100 | 100 | 23 | 84 | 82 | 97 | 85 | 80 | 100 | 100 | 82
18 | Cl.O=S1CCN(Cc2ccc(-c3ccc4ncnc(Nc5ccc(OCc6ccccc6)c(F)c5)c4c3)o2)CC1 [GW576924A] | 100 | 60 | 100 | 99 | 100 | 100 | 100 | 100 | 100 | 100 | 100 | 100 | 100 | 100 | 100 | 100 | 100 | 100 | 100 | 84

From paper PMC7826789 (International Journal of Molecular Sciences, 2021)
